# Measurements taken from PMC12820563, “FoxP3 forms a head-to-head dimer in vivo and stabilizes its multimerization on adjacent microsatellites”.
# Whole data set: some 16,000 sequences, median “rpm ratio (pull-down/input)” near 0.5, cut for the highest 2% near 5.5. Shown is part of a subset that was picked to be rich in the highest values.
# Biological target: T1, MBP-FoxP3dN (Mus musculus, UniProt Q99JB6 188-423)
# T1 sequence: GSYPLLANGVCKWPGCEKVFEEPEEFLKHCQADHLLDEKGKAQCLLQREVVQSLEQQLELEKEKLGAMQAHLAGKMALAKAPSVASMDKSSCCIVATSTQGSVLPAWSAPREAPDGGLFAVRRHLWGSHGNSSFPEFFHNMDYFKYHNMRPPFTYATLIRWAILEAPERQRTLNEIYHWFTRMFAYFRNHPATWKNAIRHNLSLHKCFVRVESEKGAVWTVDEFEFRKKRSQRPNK
# Test: PD-seq (MBP pull-down with sequencing); 20 mM Tris-HCl pH 7.5, 100 mM NaCl, 1.5 mM MgCl2, 0.4 uM protein, 0.1 uM dsDNA library, 30 min, room temperature, amylose pull-down; high values mean tight binding
# Settings: protein: recombinant; tags: His6-MBP; chain copies: 2; dsDNA, one strand shown
# In short: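 A degenerate double-stranded DNA library, filled in with Klenow, was added at 0.1 µM to 0.4 µM His6-MBP-tagged mouse FoxP3 or FoxP1 fragment lacking the N-terminus, expressed in E. coli. Incubation lasted 30 min at room temperature in Tris pH 7.5 buffer with NaCl and MgCl2, after which complexes were collected on amylose resin, washed three times, digested with proteinase K to free the DNA, barcoded by PCR and sequenced by Illumina. Binding is the pooled-replicate reads-per-million enrichment of pull-down over input.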
row,Sequence,binding signal
1,GATGATTGTTCTCCCAGCTGATGAATTCCGCAAATCGAGTAAACAAATTTTCCTAATCTTTCTGTTCAAGCGCCATCTAC,0.692 RPM ratio (pull-down/input)
2,GATGATTGTTCTCCCAGCTGATGAATTGGCATCTTCGAGTAAACAAATTTTCCTAATCTTTCTGTTCAAGCGCCATCTAC,4.07 RPM ratio (pull-down/input)
3,GATGATTGTTCTCCCAGCTGATGAATTTTACGCCTCGAGTAAACAAATTTTCCTAATCTTTCTGTTCAAGCGCCATCTAC,0.506 RPM ratio (pull-down/input)
4,GATGATTGTTCTCCCAGCTGATGAATTCTTTGTTTCGAGTAAACAAATTTTCCTAATCTTTCTGTTCAAGCGCCATCTAC,0.575 RPM ratio (pull-down/input)
5,GATGATTGTTCTCCCAGCTGATGAATTCACGTGTTCGAGTAAACAAATTTTCCTAATCTTTCTGTTCAAGCGCCATCTAC,0.58 RPM ratio (pull-down/input)
6,GATGATTGTTCTCCCAGCTGATGAATTATCTGTATCGAGTAAACAAATTTTCCTAATCTTTCTGTTCAAGCGCCATCTAC,0.545 RPM ratio (pull-down/input)
7,GATGATTGTTCTCCCAGCTGATGAATTGTAACCGTCGAGTAAACAAATTTTCCTAATCTTTCTGTTCAAGCGCCATCTAC,0.518 RPM ratio (pull-down/input)
8,GATGATTGTTCTCCCAGCTGATGAATTTCTTAGCTCGAGTAAACAAATTTTCCTAATCTTTCTGTTCAAGCGCCATCTAC,0.342 RPM ratio (pull-down/input)
9,GATGATTGTTCTCCCAGCTGATGAATTTGTTGGGTCGAGTAAACAAATTTTCCTAATCTTTCTGTTCAAGCGCCATCTAC,7.61 RPM ratio (pull-down/input)
10,GATGATTGTTCTCCCAGCTGATGAATTTGGTAACTCGAGTAAACAAATTTTCCTAATCTTTCTGTTCAAGCGCCATCTAC,1.38 RPM ratio (pull-down/input)
11,GATGATTGTTCTCCCAGCTGATGAATTAGGACATTCGAGTAAACAAATTTTCCTAATCTTTCTGTTCAAGCGCCATCTAC,0.784 RPM ratio (pull-down/input)
12,GATGATTGTTCTCCCAGCTGATGAATTTTGCCTCTCGAGTAAACAAATTTTCCTAATCTTTCTGTTCAAGCGCCATCTAC,5.78 RPM ratio (pull-down/input)
13,GATGATTGTTCTCCCAGCTGATGAATTGGAAGCCTCGAGTAAACAAATTTTCCTAATCTTTCTGTTCAAGCGCCATCTAC,0.359 RPM ratio (pull-down/input)
14,GATGATTGTTCTCCCAGCTGATGAATTATATGTATCGAGTAAACAAATTTTCCTAATCTTTCTGTTCAAGCGCCATCTAC,2.22 RPM ratio (pull-down/input)
15,GATGATTGTTCTCCCAGCTGATGAATTAGTTCTCTCGAGTAAACAAATTTTCCTAATCTTTCTGTTCAAGCGCCATCTAC,0.491 RPM ratio (pull-down/input)
16,GATGATTGTTCTCCCAGCTGATGAATTTGTTTTTTCGAGTAAACAAATTTTCCTAATCTTTCTGTTCAAGCGCCATCTAC,6.93 RPM ratio (pull-down/input)
17,GATGATTGTTCTCCCAGCTGATGAATTTGAGTAGTCGAGTAAACAAATTTTCCTAATCTTTCTGTTCAAGCGCCATCTAC,0.778 RPM ratio (pull-down/input)
18,GATGATTGTTCTCCCAGCTGATGAATTTCTACCGTCGAGTAAACAAATTTTCCTAATCTTTCTGTTCAAGCGCCATCTAC,0.222 RPM ratio (pull-down/input)
19,GATGATTGTTCTCCCAGCTGATGAATTTCGCGCATCGAGTAAACAAATTTTCCTAATCTTTCTGTTCAAGCGCCATCTAC,1.42 RPM ratio (pull-down/input)
20,GATGATTGTTCTCCCAGCTGATGAATTATCGCATTCGAGTAAACAAATTTTCCTAATCTTTCTGTTCAAGCGCCATCTAC,6.64 RPM ratio (pull-down/input)
21,GATGATTGTTCTCCCAGCTGATGAATTCTATTTATCGAGTAAACAAATTTTCCTAATCTTTCTGTTCAAGCGCCATCTAC,6.6 RPM ratio (pull-down/input)
22,GATGATTGTTCTCCCAGCTGATGAATTATACTTCTCGAGTAAACAAATTTTCCTAATCTTTCTGTTCAAGCGCCATCTAC,0.492 RPM ratio (pull-down/input)
